# Reference: ChEMBL document CHEMBL4513216, “Probing the Open Global Health Chemical Diversity Library for Multistage-Active Starting Points for Next-Generation Antimalarials” (ACS Infect Dis, 2020)
# In all, about 68,000 compounds went through this assay and about 2,700 (4%) showed an effect of 50% or more. The full list was thinned out, with strong results kept by preference.
# Test system: Plasmodium berghei
# Assay: Screen against P. berghei liver stage (PbLuc), transformed with Luciferase, at 2uM
# Type: functional, HepG2
# Settings: tested at 2 uM
row,SMILES,INHIBITION [%]
1,Cc1nn(C)c(C)c1-c1cnc(C2CCCN(C)C2)cn1 (stereo not drawn),22.81
2,CS(=O)(=O)CCS(=O)(=O)Cc1cc(Cl)c2c(c1)OCCCO2,72.05
3,O=C(C1CC1)N1CCN(C(=O)C2CC(=O)N(c3ccccc3Br)C2)CC1 (stereo not drawn),10.42
4,Cn1ccc(C(=O)N2CCC(Cc3cccc4cccnc34)C2)n1 (stereo not drawn),9.79
5,CCCN(C)S(=O)(=O)NC(=O)c1ccc(CC)o1,13.28
6,CCNC(=O)[C@@H]1C[C@H](NC(=O)c2cc(=O)[nH]c3ccc(C)cc23)CN1C,24.44
7,CCNC(=O)[C@@H]1C[C@@H](NC(=O)CSC)CN1Cc1ccncc1,16.05
8,Cc1ccc2cc(C3(O)CCN(C(=O)CN4CCCC4)CC3)ccc2n1,8.65
9,CCc1n[nH]c(C2CN(C(=O)c3cscn3)CCO2)n1 (stereo not drawn),-34.61
10,CCn1nc(C)c(NC(=O)C(C)C)c1C,12.62
11,CCCc1nc(C[S+]([O-])Cc2cn3cccc(C)c3n2)no1 (stereo not drawn),16.37
12,O=C(O)c1ccnc(SCC(=O)c2ccccc2)c1,25.23
13,Cc1nnc([C@@H]2C[C@H]3CN(C(=O)c4c(C)noc4C)C[C@H]3O2)[nH]1,38.2
14,CCCc1ccc2oc(C(=O)N3CCN(CCOC)CC3)c(C)c2c1,-28.65
15,Cc1ccc(C(=O)NCC(O)c2cccc(F)c2)c(=O)[nH]1 (stereo not drawn),-7.13
16,O=C(CC1COCCN1)N1CCC2(CCc3ccccc32)CC1 (stereo not drawn),50.32
17,CN(C)CC(=O)N1Cc2nc(C(=O)NCc3ccncc3)oc2C1,52.08
18,Cc1ccc([C@@H]2CN(C(=O)c3cc(C)no3)C[C@H]2NC(=O)C2CC2)cc1,0.94
19,CCCNC(=O)C1CCN(Cc2csc(C(C)(C)C)n2)CC1,-21.58
20,Cc1cc(NC(=O)N2CCOC(C(N)=O)C2)ccc1Br (stereo not drawn),29.89
21,Cc1nc[nH]c1CN1CCCn2nc(CN3CCC(F)(F)CC3)cc2C1,8.48
22,O=C(C1CC1)N1Cc2[nH]nc(COCc3cccnc3)c2C1,-14.61
23,Nc1cc(N2CCCC(COc3ccc(F)cc3)C2)nc(N)n1 (stereo not drawn),17.48
24,Cn1cccc1CN(C(=O)Cc1cccs1)C1CC1,51.96
25,CC(C)(C)CC(=O)Nc1ncn(CC(=O)NCc2ccccc2)n1,-34.98
26,CCNC(=O)C1CCN(Cc2csc(-c3ccc(C)o3)n2)CC1,50.12
27,NC(=O)NC1CCN(Cc2ccc3c(c2)CCC3)CC1,30.42

row,SMILES,INHIBITION [%]
1,Cc1cccc(N2CCN(CCC(=O)NCc3nnc[nH]3)CC2)c1,71.67
2,NC(=O)c1ccc(NC2CCOC3(CCCC3)C2)nn1 (stereo not drawn),-0.45
3,O=C1CC(c2ccncc2)c2c(sc3c2CCCC3)N1 (stereo not drawn),-5.89
4,CCC(C)N(Cc1ccncc1)C(=O)CCC(=O)OC (stereo not drawn),-28.11
5,COc1ccccc1N1CCN(C(=O)c2ccnc(N(C)C)c2)CC1,56.78
6,COc1ccc(Cl)cc1CS(=O)(=O)CC(=O)N(C)Cc1ccccc1F,51.94
7,Cc1noc(C(C)C)c1C(=O)NCCCN1CCC(C)CC1,-15.34
8,CCc1ncc2c(n1)CN(Cc1nnc(C(C)C)o1)CC2,46.76
9,O=S(=O)(NCC1(O)CCCC1)c1ccccc1Br,32.07
10,Cc1cncc(NCc2ccccc2N2CCOCC2)c1,11.88
11,CCS(=O)(=O)N(C)CCCNC(=O)c1cc(Cl)cc2cccnc12,61.08
12,CCC(C)N1C(=O)c2ccc(C(=O)NCCc3c[nH]cn3)cc2C1=O (stereo not drawn),35.09
13,Cc1ncsc1CN1C[C@@H]2CC[C@H]1CN(Cc1ccccc1)C2,15.68
14,O=C(NCc1nnc2n1CCCCC2)N1CCc2ccccc2C1,25.61
15,O=C(NCCCOCC1CC1)Nc1cccnc1N1CCOCC1,61.57
16,CN1CCCCC1c1ncc2c(n1)CCN(Cc1ccc(F)cc1)C2 (stereo not drawn),19.06
17,Cc1cc2cc(Nc3c(C#N)c(=O)n(C)c(=O)n3C)ccc2[nH]1,13.53
18,Cc1ccc(CN2CCC3(CC(C(=O)NC4CCC4)=NO3)C2)o1 (stereo not drawn),-27.21
19,O=C(c1cc2c(s1)CCC2)N1CCCC1Cn1cccn1 (stereo not drawn),17.39
20,CCN1C[C@@H]2C[C@H](C(=O)NCc3cccnc3)[C@H](C1)O2,-19.81
21,CCOc1ccc(C(=O)Nc2c(C)nc3ccc(Cl)cn3c2=O)cc1,27
22,Cc1nccn1-c1ccc(C(C)NCc2cccn2C)cc1 (stereo not drawn),-28.15
23,Clc1cncc(NCc2cccc(COC3CCOCC3)c2)n1,-0.39
24,CC(=O)N1CCCn2nc(CNS(=O)(=O)N3CCC(C)CC3)cc2C1,47.62
25,CC(=O)N1CCO[C@@H]2CN(S(=O)(=O)c3cccnc3)C[C@@H]2C1,-37.03
26,CC(C)CCN(C(=O)c1cc2c([nH]c1=O)CCCC2=O)C1CC1,0.12
